PubChem BioAssay
Unmarked numbers belong to inactive results.

Test: optical density shifts of acrAB sulA E. coli – strain DRC41, OD650, 48 h, E. coli filamentation inducer project, primary screen (AID 1152);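 note: E. coli MC1000 strain DRC41 lacking acrAB efflux pump and sulA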
Conditions: higher = more signal, called active from +8 up or from −8 down

Row | Compound | z-score
1 | COC(=O)C=C(CC(O)c1cccc(Cl)c1)OC (stereo not given) | 0.502
2 | COC(=O)[C@@]1(Cc2ccccc2)[C@H]2c3cc(C(=O)N4CCCC4)n(CC4CC4)c3C[C@H]2CN1C(=O)c1ccccc1 | -1.47
3 | COCCOC(=O)N1C(=O)[C@@]2(c3cc(C#CCCO)ccc31)[C@H](c1ccc(OCCO)cc1)N1[C@H](c3ccccc3)[C@H](c3ccccc3)OC(=O)[C@H]1[C@@H]2C(=O)N1CCN(c2ncccn2)CC1 | -0.304
4 | COC(=O)[C@@]1(Cc2ccc(F)cc2)[C@H]2c3cc(C(=O)N(C)C)n(Cc4ccc(S(C)(=O)=O)cc4)c3C[C@H]2CN1C(=O)c1ccccc1 | -0.367
5 | CCC(CC)C(O)C1C=CC2C(=O)N(C)C(=O)C2N1Nc1ccccc1 (stereo not given) | -0.39
6 | C=CCNC(=O)[C@@H]1[C@H]2C(=O)O[C@H](c3ccccc3)[C@H](c3ccccc3)N2[C@H](c2ccc(OCCO)cc2)[C@@]12C(=O)Nc1ccc(C#CCCO)cc12 | -0.41
7 | O=C(NCc1ccc(F)cc1)[C@H]1C[C@H]2C(=O)N[C@@H](Cc3ccccc3)C(=O)N2[C@H]1c1ccc(O)cc1 | 0.132
8 | COC(=O)[C@@]1(Cc2ccc(F)cc2)[C@H]2c3cc(C(=O)N4CCCC4)n(Cc4cc(C)n(C)n4)c3C[C@H]2CN1C(=O)c1ccccc1 | -0.859
9 | C=CC[C@]1(C(=O)N2CCCCC2)N=C(c2ccc(OCCCO)cc2)O[C@H]1c1ccccc1 | 0.573
10 | CN1C(=O)C2C=CC(C(O)C3CCCCC3)N(Nc3ccc([N+](=O)[O-])cc3[N+](=O)[O-])C2C1=O (stereo not given) | -1.06
11 | C=C(C)C1C(=C)CN([C@H](CO)c2ccccc2)C1=O (stereo not given in full) | -1.08
12 | N#Cc1ccc(NN2C(C(O)c3c(F)cccc3Cl)C=CC3C(=O)N(c4ccccc4)C(=O)C32)cc1 (stereo not given) | -0.857
13 | [N-]=[N+]=Nc1ccccc1[C@H]1OC(c2ccc(OCCCO)cc2)=N[C@@]1(Cc1ccccc1)C(=O)O | 0.409
14 | O=C1NCC(=O)N2[C@@H]1C[C@@H](C(=O)O)[C@H]2c1cccc(OCCO)c1 | 0.0481
15 | COc1ccc(CCN2C(=O)[C@@]3(Cc4ccccc42)c2ccccc2C(=O)N(Cc2ccccc2C(F)(F)F)[C@H]3c2ccc(CO)cc2)cc1 | -0.262
16 | CN(C)C(=O)[C@]1(Cc2ccccc2CN=[N+]=[N-])N=C(c2ccc(OCCCO)cc2)O[C@@H]1c1ccccc1CN=[N+]=[N-] | -0.214
17 | CC(C)C[C@@H]1NC(=O)[C@H]2C[C@@H](C(=O)NCCCCCCN)[C@@H](c3ccc(O)cc3)N2C1=O | -0.63
18 | C=C(CCCC)/C(=C/C[C@@H](OC(C)=O)c1ccccc1OCCO)c1cnc2ccccc2c1 | -0.19

Row | Compound | z-score
19 | COC(=O)[C@@]1(Cc2ccccc2)[C@H]2c3cc(C(=O)N4CCCC4)n(Cc4cccc5ccccc45)c3C[C@H]2CN1C(=O)c1ccccc1 | -1.22
20 | [N-]=[N+]=NCc1ccccc1[C@@H]1OC(c2ccc(OCCCO)cc2)=N[C@]1(CCS(=O)(=O)c1ccccc1)C(=O)NCc1ccccc1 | -0.665
21 | O=C1C[C@]2(c3ccc([N+](=O)[O-])cc3)C(=O)N(CCN3CCOCC3)c3cc(CO)ccc3[C@H]2N1C1CCCCC1 | 0.918
22 | O=C1O[C@@H](c2ccccc2)[C@@H](c2ccccc2)N2[C@@H](c3ccc(OCCO)cc3)[C@]3(C(=O)Nc4ccccc43)[C@@H](C(=O)NC[C@H](O)c3ccccc3)[C@H]12 | -0.29
23 | Cc1ccc(C(C)CC(O)C2C=CC3C(=O)N(c4ccccc4)C(=O)C3N2Nc2ccc([N+](=O)[O-])cc2)o1 (stereo not given) | -0.571
24 | CC(C)C[C@@H]1NC(=O)[C@@H]2C[C@H](C(=O)NCCCCCN)[C@H](c3cccc(OCCO)c3)N2C1=O | 1.28
25 | C=C(CCCC)C(=O)CC[C@@H](OC(=O)c1cccnc1)c1ccc(CO)o1 | -0.367
26 | COc1ccc(C(O)C2C=CC3C(=O)N(c4ccccc4)C(=O)C3N2Nc2ccc(C(C)C)cc2)cc1OCc1ccccc1 (stereo not given) | -3.31
27 | CC(C)[C@@H](CO)NC(=O)[C@H]1[C@@H](c2ccccc2)N(c2ccccc2)O[C@@H]1C | 1.6
28 | O=C1c2ccccc2[C@](Cc2ccccc2I)(C(=O)NC2CC2)[C@H](c2ccc(CO)cc2)N1C1CCCCC1 | 0.0304
29 | CC1CC/C=C\[C@H]2OC34C=CCN(Cn5nnc6ccccc65)C(=O)[C@H]3N(C(CO)C(C)C)C(=O)[C@@H]4C2C(=O)O1 (stereo not given in full) | 0.532
30 | C=CCOC(=O)[C@H]1[C@@H]2C(=O)O[C@@H](c3ccccc3)[C@@H](c3ccccc3)N2[C@@H](c2ccc(OCCOC(=O)[C@H]3C[C@H]4C(=O)N[C@@H](CC(C)C)C(=O)N4[C@H]3c3ccc(O)cc3)cc2)[C@]12C(=O)Nc1ccc(I)cc12 | -1.1
31 | COCCOC(=O)N1C(=O)[C@@]2(c3cc(C#CC4=CCCCC4)ccc31)[C@H](c1ccc(O)cc1)N1[C@H](c3ccccc3)[C@H](c3ccccc3)OC(=O)[C@H]1[C@@H]2C(N)=O | -0.623
32 | CN(C)CCCNC(=O)[C@@]1(c2ccc([N+](=O)[O-])cc2)CC(=O)N(C2CCCCC2)[C@@H]1c1ccc(CO)cc1I | -2.09
33 | COCCOC(=O)N1C(=O)[C@@]2(c3cc(C#CCCO)ccc31)[C@H](C(=O)N1CCc3cc(OC)c(OC)cc3C1)[C@H]1C(=O)O[C@H](c3ccccc3)[C@H](c3ccccc3)N1[C@@H]2c1ccc(O)cc1 | 0.38
34 | CCCC[C@@H]1C[C@H]1[C@@H](NC(=O)c1ccco1)c1ccc(C(=O)OC)cc1 | -2.59
35 | CCCCCN1CC=CC23O[C@@H]4/C=C\CCCOC(=O)C4[C@H]2C(=O)N(CCCO)[C@@H]3C1=O (stereo not given in full) | 2.27
